Source: PubChem BioAssay (NCI)
About 83,000 compounds went through this panel and 20% of them were active in at least one assay; those are over-represented in the sample as a whole.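 96-well plates, one dose, 48 hours. Percent growth reported; active if below 10.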 Active and inactive are the calls of the source.

Key:
Experiment in all cases: NCI-60 one-dose screen, 48 h (100 = growth as untreated, 0 = no growth, -100 = all killed)
Conditions in all cases: 10 µM unless noted
DU-145 prostate = system: DU-145 prostate
K-562 leukemia = system: K-562 leukemia
MALME-3M melanoma = system: MALME-3M melanoma
MDA-MB-231 breast = system: MDA-MB-231 breast
SF-268 CNS = system: SF-268 CNS
SF-295 CNS = system: SF-295 CNS
SF-539 CNS = system: SF-539 CNS
UACC-257 melanoma = system: UACC-257 melanoma
M14 melanoma = system: M14 melanoma
HCT-15 colon = system: HCT-15 colon
HT29 colon = system: HT29 colon
SNB-75 CNS = system: SNB-75 CNS
SNB-19 CNS = system: SNB-19 CNS
PC-3 prostate = system: PC-3 prostate
SK-MEL-5 melanoma = system: SK-MEL-5 melanoma
UACC-62 melanoma = system: UACC-62 melanoma
LOX IMVI melanoma = system: LOX IMVI melanoma
SK-MEL-28 melanoma = system: SK-MEL-28 melanoma

Measured: growth

Cc1noc(C)c1-c1cc(O)cc(C(O)c2ccccc2)c1 (stereo unspecified)
active: SNB-75 CNS -13.2%
inactive: DU-145 prostate 87.5% | K-562 leukemia 42.1% | MALME-3M melanoma 60% | MDA-MB-231 breast 62.4% | SF-268 CNS 71.5% | SF-295 CNS 42.5% | SF-539 CNS 62.5% | UACC-257 melanoma 40.4% | M14 melanoma 56% | HCT-15 colon 36.7% | HT29 colon 34.6% | SNB-19 CNS 52.7% | PC-3 prostate 48.4% | SK-MEL-5 melanoma 54.2% | UACC-62 melanoma 31.6% | LOX IMVI melanoma 27.3% | SK-MEL-28 melanoma 61.2%

CCOC(=O)CC(C)=N
inactive: DU-145 prostate 121% | K-562 leukemia 110% | MALME-3M melanoma 99.9% | MDA-MB-231 breast 103% | SF-268 CNS 130% | SF-295 CNS 111% | SF-539 CNS 97.6% | UACC-257 melanoma 102% | M14 melanoma 102% | HCT-15 colon 105% | HT29 colon 103% | SNB-75 CNS 84% | SNB-19 CNS 99.7% | PC-3 prostate 104% | SK-MEL-5 melanoma 100% | UACC-62 melanoma 102% | LOX IMVI melanoma 118% | SK-MEL-28 melanoma 101%

COc1ccc(-c2nc(Nc3cc(C)[nH]n3)c3ccccc3n2)cc1
inactive: DU-145 prostate 61% | K-562 leukemia 24.2% | MALME-3M melanoma 79.9% | MDA-MB-231 breast 65.3% | SF-268 CNS 37.3% | SF-295 CNS 48.8% | SF-539 CNS 15% | UACC-257 melanoma 52% | M14 melanoma 60.4% | HCT-15 colon 42.4% | HT29 colon 17.4% | SNB-19 CNS 53.8% | PC-3 prostate 57.2% | SK-MEL-5 melanoma 69% | UACC-62 melanoma 52.9% | LOX IMVI melanoma 13.7% | SK-MEL-28 melanoma 61.5%
active: SNB-75 CNS -33.5%

CCc1ccccc1NC(=O)c1sc2nc3c(cc2c1N)C(=O)CCC3
inactive: K-562 leukemia 11% | MALME-3M melanoma 60.8% | MDA-MB-231 breast 36.6% | SF-268 CNS 40.4% | UACC-257 melanoma 65% | M14 melanoma 15.1% | HCT-15 colon 31.2% | SNB-19 CNS 68.9% | PC-3 prostate 18% | SK-MEL-5 melanoma 30.7% | UACC-62 melanoma 34.3% | LOX IMVI melanoma 42.6% | SK-MEL-28 melanoma 43.7%
active: DU-145 prostate 2.55% | SF-295 CNS -3.21% | SF-539 CNS -1.47% | HT29 colon 8.59% | SNB-75 CNS -15.4%

Cl/C(=N\Nc1ccccc1)c1ccccc1
inactive: DU-145 prostate 101% | K-562 leukemia 89.5% | MALME-3M melanoma 86.4% | MDA-MB-231 breast 89.7% | SF-268 CNS 92.8% | SF-295 CNS 87.7% | SF-539 CNS 103% | UACC-257 melanoma 75.2% | M14 melanoma 106% | HCT-15 colon 93.4% | HT29 colon 103% | SNB-75 CNS 67.4% | SNB-19 CNS 100% | PC-3 prostate 78% | SK-MEL-5 melanoma 93.8% | UACC-62 melanoma 78.2% | LOX IMVI melanoma 97% | SK-MEL-28 melanoma 101%

Cc1cc(Nc2nc(N3CCN(C)CC3)nc3ccccc23)n[nH]1
inactive: DU-145 prostate 88% | K-562 leukemia 57% | MALME-3M melanoma 69% | MDA-MB-231 breast 83.2% | SF-268 CNS 67% | SF-295 CNS 74.4% | SF-539 CNS 76.3% | UACC-257 melanoma 82.9% | M14 melanoma 50.8% | HCT-15 colon 56.5% | HT29 colon 61.5% | SNB-19 CNS 90.8% | PC-3 prostate 71.6% | SK-MEL-5 melanoma 89.9% | UACC-62 melanoma 67.9% | SK-MEL-28 melanoma 68.8%
active: SNB-75 CNS -15.8%

COc1ccc(/C=N\NC(=O)c2ccncc2)cc1O
inactive: DU-145 prostate 99.4% | K-562 leukemia 96.4% | MALME-3M melanoma 78.9% | MDA-MB-231 breast 94.8% | SF-268 CNS 99% | SF-295 CNS 92.5% | SF-539 CNS 107% | UACC-257 melanoma 89.1% | M14 melanoma 101% | HCT-15 colon 107% | HT29 colon 112% | SNB-75 CNS 74.8% | SNB-19 CNS 95.1% | PC-3 prostate 106% | SK-MEL-5 melanoma 92.5% | UACC-62 melanoma 99.8% | LOX IMVI melanoma 97.2% | SK-MEL-28 melanoma 104%

C#Cc1nc(Nc2cc(C)[nH]n2)c2ccccc2n1
inactive: SNB-19 CNS 13.3%
active: DU-145 prostate -80% | K-562 leukemia 2.59% | MALME-3M melanoma -70.8% | MDA-MB-231 breast -56% | SF-268 CNS -86% | SF-295 CNS -57.9% | SF-539 CNS -44.5% | UACC-257 melanoma -54.9% | M14 melanoma -23.6% | HCT-15 colon -25.6% | HT29 colon -30.1% | SNB-75 CNS -88.9% | PC-3 prostate -42.1% | SK-MEL-5 melanoma -84.9% | UACC-62 melanoma -81.5% | LOX IMVI melanoma -74.8% | SK-MEL-28 melanoma -58.5%

CCOC(=O)c1nc(Nc2cc(C)[nH]n2)c2ccccc2n1
inactive: DU-145 prostate 109% | K-562 leukemia 99.9% | MALME-3M melanoma 116% | MDA-MB-231 breast 108% | SF-268 CNS 101% | SF-295 CNS 107% | SF-539 CNS 95.5% | UACC-257 melanoma 106% | M14 melanoma 80.9% | HCT-15 colon 73.4% | HT29 colon 103% | SNB-75 CNS 16.9% | SNB-19 CNS 115% | PC-3 prostate 93.3% | SK-MEL-5 melanoma 105% | UACC-62 melanoma 91.1% | LOX IMVI melanoma 97.2% | SK-MEL-28 melanoma 93.2%
